# This is part of a sample that, as a whole, favours compounds with a hit. Of some 83,000 tested, about 20% had one in any assay.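 How to read the values: 0–100, growth inhibition (40 = 60% inhibited); 0, no net growth; -100 to 0, cell death (-40 = 40% of starting cells died; -100 = all dead).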 A number with no mark means an inactive call. The source made the active and inactive calls. Rule for the calls: active = growth percent below 10; inactive = the rest.
# Experiments:
# Test in all cases: NCI-60 one-dose screen, 48 h (100 = growth as untreated, 0 = no growth, -100 = all killed)
# Details in all cases: 10 µM unless noted
# SK-MEL-2 melanoma = tested on: SK-MEL-2 melanoma
# EKVX NSCLC = tested on: EKVX NSCLC
# SN12C renal = tested on: SN12C renal
# UO-31 renal = tested on: UO-31 renal
# TK-10 renal = tested on: TK-10 renal
# CAKI-1 renal = tested on: CAKI-1 renal
# A498 renal = tested on: A498 renal
# CCRF-CEM leukemia = tested on: CCRF-CEM leukemia
# MOLT-4 leukemia = tested on: MOLT-4 leukemia
# ACHN renal = tested on: ACHN renal
SMILES,growth (SK-MEL-2 melanoma),growth (EKVX NSCLC),growth (SN12C renal),growth (UO-31 renal),growth (TK-10 renal),growth (CAKI-1 renal),growth (A498 renal),growth (CCRF-CEM leukemia),growth (MOLT-4 leukemia),growth (ACHN renal)
CC1(C)CC[C@]2(CO)CC[C@]3(C)[C@](O)([C@H](O)C[C@@H]4[C@@]5(C)CCCNC(C)(C)[C@@H]5CC[C@]43C)[C@@H]2C1,106%,107%,90%,73%,103%,97.5%,83.6%,74.6%,46%,–
COc1ccc(-c2cn(Cc3cc4ccccc4s3)nn2)cc1OCCN1CCCCC1,90.8%,84.3%,81.6%,37.2%,90.1%,78.9%,-1.93% (active),62.2%,53%,–
Cn1cc(-c2nonc2-c2c[nH]c3ccccc23)c2cc(Br)ccc21,41%,33.6%,55%,36.8%,53.3%,26.3%,40.3%,31%,17.8%,–
CC(C)(C)OC(=O)CN1CCc2c(sc3ncnc(N4CCN(c5ccc(F)cc5)CC4)c23)C1,92.1%,95.5%,91.6%,51.7%,100%,80.6%,68.7%,59.2%,53.4%,–
Nc1c(C(=O)Nc2cccc3ncccc23)sc2nc3c(cc12)CN(Cc1ccccc1)CC3,57.3%,76.4%,82.1%,70.2%,89.4%,74.1%,–,69.6%,48.5%,88.6%
CCOc1ccc(NC(=O)Nc2ccc(OCC)cc2)cc1,121%,108%,104%,95.2%,107%,103%,–,107%,99.3%,116%
Nc1ncnc2c1N=C(c1ccc(F)cc1)CC(c1cccc(Nc3ccnc4cc(Cl)ccc34)c1)N2 (configuration not stated),89.1%,64.9%,79.7%,59.6%,105%,70.5%,92.3%,74.1%,39.6%,–
O=CCCCOCc1ccccc1,104%,95.6%,98.8%,95%,97.7%,98.1%,85.8%,104%,103%,–
CSc1ccc2c3c(n(C[C@H](O)CO)c(=O)c2c1)-c1ccccc1C3=O,104%,77.1%,23.1%,19.9%,70.7%,27.9%,52.3%,-4.25% (active),-17.8% (active),–
COc1cc(-c2ccc[nH]2)[nH]c1/C=C1\N=C(C)C(CC(=O)OCC(C)(C)C)=C1C,-60.4% (active),-69.3% (active),-75% (active),-86.5% (active),-89.9% (active),-78.8% (active),-89.9% (active),-16.5% (active),-37% (active),–
c1cc(OCCN2CCCCCC2)ccc1CNc1ccc2nc(CCC3CCCCC3)[nH]c2c1,75%,79.8%,54.7%,10.8%,88.7%,42.8%,–,29.5%,25.5%,80.6%
O=C(/C=C/c1ccccc1)c1ccc(-n2cc(CN3CCN(c4cc5c(cc4F)c(=O)c(C(=O)O)cn5C4CC4)CC3)nn2)cc1,96.8%,94%,45.8%,62.5%,83.3%,61.4%,52.2%,64.9%,84.1%,–
COc1cc(C[C@H]2COc3cc(O)cc(O)c3C2=O)ccc1O,13.2%,74.3%,40.9%,48.8%,58.7%,35.8%,90.4%,11.4%,29.3%,–
ClC(Cl)c1nc(-c2ccccc2)n2nc(-c3ccccc3)cc2n1,72.1%,-22.1% (active),58.7%,3.46% (active),0.776% (active),-34.7% (active),-26.5% (active),63.3%,30.8%,–
CCOC(=O)/C=C1\S/C(=N\Nc2cc(=O)[nH]c3ccc(Br)cc23)N(c2ccccc2)C1=O,99.3%,97.2%,78.9%,60.1%,90.8%,69.9%,–,–,21.4%,73%
O=C1Nc2ccc(Cl)cc2/C1=C/c1ccc[nH]1,96.2%,32.8%,87.5%,47.7%,61.4%,45.7%,134%,96.2%,83.4%,–
CCOC(=O)c1[nH]cc2c1CCc1sc(Nc3ccccn3)nc1-2,84.8%,58.4%,91.8%,70.2%,116%,82.3%,62.2%,-2.37% (active),55.2%,–
COc1ccc(/C=C2\CN(C(=O)C(Cl)Cl)C/C(=C\c3ccc(OC)c(OC)c3)C2=O)cc1OC,14.9%,8.31% (active),-60.6% (active),-99% (active),22%,-17.2% (active),–,12%,5.43% (active),-82.7% (active)
N#Cc1ccccc1-c1ccc(CN2C(=O)S/C(=C\c3ccc(Br)cc3)C2=O)cc1,102%,87.8%,91.6%,91%,110%,85.4%,107%,100%,106%,–
Clc1ccc(-c2nc(C(Cl)Cl)nc3cc(-c4ccccc4)nn23)cc1,84.5%,-12.8% (active),65.1%,47.3%,36.8%,-15.8% (active),-15.8% (active),53.4%,31.7%,–
CCOC(=O)c1cnn(CC(C)O)c1NC(=O)NCc1cccc(F)c1 (configuration not stated),85.6%,99.9%,103%,–,86.9%,97.3%,96.4%,-2.06% (active),81.4%,106%
O=C1CCCC1[n+]1ccccc1 (configuration not stated),85.3%,92.6%,104%,–,79.4%,92.4%,126%,–,113%,105%
COCCn1cc(-c2csc(-c3c[nH]c4ccccc34)n2)c2cccnc21,18.3%,31.8%,64.3%,–,34.9%,56.2%,17.7%,36.7%,25.7%,49.6%
Oc1c(I)cc(I)cc1CN(Cc1ccccn1)Cc1ccccn1,21.6%,13%,27.3%,–,8.19% (active),0.0911% (active),22.3%,9.21% (active),5.38% (active),–
CCOC(=O)NC(=S)n1oc(=O)c2ccccc21,110%,101%,102%,–,109%,90.4%,103%,101%,95.9%,101%
COc1ccc(C2CC(n3ccnc3)c3cc(OC)c(OC)c(OC)c32)cc1O (configuration not stated),89.6%,101%,104%,–,101%,74.5%,88.3%,90.9%,90%,86.4%
COc1cc(N2C(=O)[C@H](Cl)C2c2ccc(SC)cc2)cc(OC)c1OC (some centres not stated),44.6%,28.6%,31.8%,–,49.1%,24.3%,-7.35% (active),11.4%,7.86% (active),–
COc1ccc2[nH]cc(-c3nonc3-c3c[nH]c4ccc(Br)cc34)c2c1,73.1%,29.9%,67.7%,–,49.9%,24.8%,51.4%,38.6%,28.3%,38.7%
FC(F)(F)c1[nH]ncc1-c1nc2ccc3[nH]ncc3c2c2c1CCCC2,-18.4% (active),3.77% (active),12.5%,–,1.15% (active),9.85% (active),-60.5% (active),6.43% (active),-30% (active),5.04% (active)
